Targets with a hit are over-represented here; the source holds about 8,800 in all. About 0.5% of all pairs of compound and target were hits. A number with no mark means an inactive call.

What all share (experiment): log2 fold change, soluble protein after heating vs DMSO (PISA); higher = thermal stabilisation; K562 lysate, 10 uM; active = over 0.2 and 3.5 SD of the protein, either way, in both replicates (recomputed)
Compound in test [1]: NCC(=O)Nc1ccc(-n2nc(C(F)(F)F)cc2-c2ccc3c(ccc4ccccc43)c2)cc1
In a few lines: (§1)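 The values are log-two fold changes in thermal stability compared with solvent controls and come from duplicates. They were obtained by TMTpro 16plex LC-MS/MS, with channel sums equalised, on the supernatant after 21,000xg for 90 min. That supernatant came from crude K562 extract at 1 mg/mL protein treated with 10 μM compound for 30 min, heated for 3 min across 48°C-58°C, pooled and brought to 0.5% NP-40 at 4°C.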

Compound in another test: O=C(CCCCCCC(=O)Nc1ccccc1)NO [vorinostat]
The method, boiled down:
as §1

Compound in a further test: O=C(O)c1ccc2c(c1)nc(Nc1cccc(Cl)c1)c1ccncc12 [silmitasertib]
The method, boiled down: as §1

Compound in test [2]: O=C1NC(=O)C(c2cnc3ccccn23)=C1c1cn2c3c(cc(F)cc13)CN(C(=O)N1CCCCC1)CC2
In a few lines: as §1

Compound in the next test: c1cn2cc(-c3ccc4cn[nH]c4c3)nc(Nc3ccc(N4CCOCC4)cc3)c2n1 [entospletinib]
The method, boiled down: as §1

UniProt P49915, sequence (P49915 whole entry, looked up): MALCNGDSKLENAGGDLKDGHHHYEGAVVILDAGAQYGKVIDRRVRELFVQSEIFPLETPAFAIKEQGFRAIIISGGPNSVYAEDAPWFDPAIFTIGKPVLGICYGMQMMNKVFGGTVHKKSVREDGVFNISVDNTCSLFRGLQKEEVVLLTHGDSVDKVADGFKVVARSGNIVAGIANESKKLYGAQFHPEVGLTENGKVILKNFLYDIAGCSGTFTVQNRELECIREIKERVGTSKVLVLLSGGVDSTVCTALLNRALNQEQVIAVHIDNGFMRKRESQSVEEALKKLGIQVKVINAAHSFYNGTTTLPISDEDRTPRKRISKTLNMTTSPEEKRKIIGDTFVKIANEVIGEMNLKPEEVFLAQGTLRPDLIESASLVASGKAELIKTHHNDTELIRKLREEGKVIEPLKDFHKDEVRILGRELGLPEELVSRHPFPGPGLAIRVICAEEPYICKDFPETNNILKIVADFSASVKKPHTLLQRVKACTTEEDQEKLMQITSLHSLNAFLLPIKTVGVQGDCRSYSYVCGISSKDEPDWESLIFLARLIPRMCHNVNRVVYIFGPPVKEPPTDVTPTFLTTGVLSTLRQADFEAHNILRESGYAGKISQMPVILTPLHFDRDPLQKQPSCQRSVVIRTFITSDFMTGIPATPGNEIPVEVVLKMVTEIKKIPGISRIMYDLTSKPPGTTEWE
UniProt Q9BX10, sequence (Q9BX10 whole entry, looked up): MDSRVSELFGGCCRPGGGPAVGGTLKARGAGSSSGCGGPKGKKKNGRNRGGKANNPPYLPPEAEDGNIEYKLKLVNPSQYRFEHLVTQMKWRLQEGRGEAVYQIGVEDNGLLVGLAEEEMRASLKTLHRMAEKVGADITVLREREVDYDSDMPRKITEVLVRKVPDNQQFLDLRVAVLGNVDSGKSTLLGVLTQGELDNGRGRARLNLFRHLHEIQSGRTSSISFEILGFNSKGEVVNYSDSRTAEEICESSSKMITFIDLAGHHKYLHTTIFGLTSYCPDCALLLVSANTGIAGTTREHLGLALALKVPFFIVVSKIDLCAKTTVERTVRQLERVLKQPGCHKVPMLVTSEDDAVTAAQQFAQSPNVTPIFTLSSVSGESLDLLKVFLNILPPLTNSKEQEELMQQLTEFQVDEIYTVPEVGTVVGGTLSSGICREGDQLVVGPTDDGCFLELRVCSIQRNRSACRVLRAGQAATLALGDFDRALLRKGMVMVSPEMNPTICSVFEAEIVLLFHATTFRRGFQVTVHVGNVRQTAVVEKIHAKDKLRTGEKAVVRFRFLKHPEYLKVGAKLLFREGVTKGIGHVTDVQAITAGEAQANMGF
UniProt P50747, sequence (P50747 whole entry, looked up): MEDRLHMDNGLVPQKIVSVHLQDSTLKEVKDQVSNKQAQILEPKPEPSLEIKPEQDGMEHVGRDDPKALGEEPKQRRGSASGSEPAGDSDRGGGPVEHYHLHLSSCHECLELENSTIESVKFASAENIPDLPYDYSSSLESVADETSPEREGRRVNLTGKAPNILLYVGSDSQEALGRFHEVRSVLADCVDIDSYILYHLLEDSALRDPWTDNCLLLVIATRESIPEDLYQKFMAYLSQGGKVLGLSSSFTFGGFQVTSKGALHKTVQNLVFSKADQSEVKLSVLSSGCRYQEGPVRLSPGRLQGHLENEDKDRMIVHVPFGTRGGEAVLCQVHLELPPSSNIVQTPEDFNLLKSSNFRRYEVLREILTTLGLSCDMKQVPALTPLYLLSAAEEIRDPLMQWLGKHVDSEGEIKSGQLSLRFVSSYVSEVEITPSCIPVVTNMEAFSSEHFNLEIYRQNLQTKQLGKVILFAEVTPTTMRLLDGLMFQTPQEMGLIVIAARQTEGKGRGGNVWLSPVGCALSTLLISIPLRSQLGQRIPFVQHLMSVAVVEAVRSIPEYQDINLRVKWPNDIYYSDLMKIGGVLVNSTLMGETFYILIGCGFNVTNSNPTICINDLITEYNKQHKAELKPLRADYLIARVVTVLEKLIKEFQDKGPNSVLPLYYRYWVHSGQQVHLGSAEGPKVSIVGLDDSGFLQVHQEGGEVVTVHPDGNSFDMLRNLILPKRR
UniProt Q9H4A5, sequence (Q9H4A5 whole entry, looked up): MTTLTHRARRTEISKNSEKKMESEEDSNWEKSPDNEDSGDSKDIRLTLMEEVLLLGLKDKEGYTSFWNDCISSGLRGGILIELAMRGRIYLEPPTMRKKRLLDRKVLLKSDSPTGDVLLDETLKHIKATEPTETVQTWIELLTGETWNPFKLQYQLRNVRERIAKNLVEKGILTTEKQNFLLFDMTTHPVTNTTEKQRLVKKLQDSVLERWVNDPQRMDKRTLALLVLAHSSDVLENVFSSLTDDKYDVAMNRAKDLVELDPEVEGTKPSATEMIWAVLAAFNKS
UniProt Q14687, sequence (Q14687 whole entry, looked up): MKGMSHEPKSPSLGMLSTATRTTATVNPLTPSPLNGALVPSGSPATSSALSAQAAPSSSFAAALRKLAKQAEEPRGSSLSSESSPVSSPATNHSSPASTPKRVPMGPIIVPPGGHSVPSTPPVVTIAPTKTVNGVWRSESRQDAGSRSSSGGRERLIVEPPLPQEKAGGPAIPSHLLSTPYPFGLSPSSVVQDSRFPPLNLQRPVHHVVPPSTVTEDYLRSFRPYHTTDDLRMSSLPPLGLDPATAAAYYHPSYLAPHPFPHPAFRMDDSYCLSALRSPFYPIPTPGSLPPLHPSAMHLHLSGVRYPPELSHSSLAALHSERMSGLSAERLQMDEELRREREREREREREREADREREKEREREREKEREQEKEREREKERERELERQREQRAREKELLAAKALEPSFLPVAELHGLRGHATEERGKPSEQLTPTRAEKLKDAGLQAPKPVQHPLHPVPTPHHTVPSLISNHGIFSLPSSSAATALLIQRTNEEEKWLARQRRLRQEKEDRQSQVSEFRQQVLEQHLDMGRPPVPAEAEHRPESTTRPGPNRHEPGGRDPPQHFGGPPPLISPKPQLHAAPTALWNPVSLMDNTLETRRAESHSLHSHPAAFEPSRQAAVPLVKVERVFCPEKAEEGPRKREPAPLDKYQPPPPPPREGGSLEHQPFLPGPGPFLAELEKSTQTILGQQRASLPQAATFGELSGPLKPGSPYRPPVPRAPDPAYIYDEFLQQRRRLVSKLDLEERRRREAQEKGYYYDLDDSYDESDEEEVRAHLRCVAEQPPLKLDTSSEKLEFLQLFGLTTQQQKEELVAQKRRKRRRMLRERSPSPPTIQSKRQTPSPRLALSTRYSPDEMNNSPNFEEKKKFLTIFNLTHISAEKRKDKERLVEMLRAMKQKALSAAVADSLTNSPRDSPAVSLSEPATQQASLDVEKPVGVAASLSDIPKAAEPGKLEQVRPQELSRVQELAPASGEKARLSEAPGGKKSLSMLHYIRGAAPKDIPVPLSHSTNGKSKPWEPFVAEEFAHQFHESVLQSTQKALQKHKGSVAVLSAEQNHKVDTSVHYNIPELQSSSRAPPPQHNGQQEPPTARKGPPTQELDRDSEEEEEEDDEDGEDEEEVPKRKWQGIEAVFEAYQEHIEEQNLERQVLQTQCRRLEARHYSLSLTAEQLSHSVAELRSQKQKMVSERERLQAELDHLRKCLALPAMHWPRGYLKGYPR
UniProt Q9Y287, sequence (Q9Y287 whole entry, looked up): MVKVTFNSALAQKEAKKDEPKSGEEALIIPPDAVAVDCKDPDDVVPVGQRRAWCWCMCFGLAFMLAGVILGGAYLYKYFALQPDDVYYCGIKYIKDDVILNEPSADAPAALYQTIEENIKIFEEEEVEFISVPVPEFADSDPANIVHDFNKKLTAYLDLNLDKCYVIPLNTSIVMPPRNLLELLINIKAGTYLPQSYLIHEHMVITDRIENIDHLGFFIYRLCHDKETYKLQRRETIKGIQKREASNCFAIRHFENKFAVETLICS
UniProt Q6AI08, sequence (Q6AI08 whole entry, looked up): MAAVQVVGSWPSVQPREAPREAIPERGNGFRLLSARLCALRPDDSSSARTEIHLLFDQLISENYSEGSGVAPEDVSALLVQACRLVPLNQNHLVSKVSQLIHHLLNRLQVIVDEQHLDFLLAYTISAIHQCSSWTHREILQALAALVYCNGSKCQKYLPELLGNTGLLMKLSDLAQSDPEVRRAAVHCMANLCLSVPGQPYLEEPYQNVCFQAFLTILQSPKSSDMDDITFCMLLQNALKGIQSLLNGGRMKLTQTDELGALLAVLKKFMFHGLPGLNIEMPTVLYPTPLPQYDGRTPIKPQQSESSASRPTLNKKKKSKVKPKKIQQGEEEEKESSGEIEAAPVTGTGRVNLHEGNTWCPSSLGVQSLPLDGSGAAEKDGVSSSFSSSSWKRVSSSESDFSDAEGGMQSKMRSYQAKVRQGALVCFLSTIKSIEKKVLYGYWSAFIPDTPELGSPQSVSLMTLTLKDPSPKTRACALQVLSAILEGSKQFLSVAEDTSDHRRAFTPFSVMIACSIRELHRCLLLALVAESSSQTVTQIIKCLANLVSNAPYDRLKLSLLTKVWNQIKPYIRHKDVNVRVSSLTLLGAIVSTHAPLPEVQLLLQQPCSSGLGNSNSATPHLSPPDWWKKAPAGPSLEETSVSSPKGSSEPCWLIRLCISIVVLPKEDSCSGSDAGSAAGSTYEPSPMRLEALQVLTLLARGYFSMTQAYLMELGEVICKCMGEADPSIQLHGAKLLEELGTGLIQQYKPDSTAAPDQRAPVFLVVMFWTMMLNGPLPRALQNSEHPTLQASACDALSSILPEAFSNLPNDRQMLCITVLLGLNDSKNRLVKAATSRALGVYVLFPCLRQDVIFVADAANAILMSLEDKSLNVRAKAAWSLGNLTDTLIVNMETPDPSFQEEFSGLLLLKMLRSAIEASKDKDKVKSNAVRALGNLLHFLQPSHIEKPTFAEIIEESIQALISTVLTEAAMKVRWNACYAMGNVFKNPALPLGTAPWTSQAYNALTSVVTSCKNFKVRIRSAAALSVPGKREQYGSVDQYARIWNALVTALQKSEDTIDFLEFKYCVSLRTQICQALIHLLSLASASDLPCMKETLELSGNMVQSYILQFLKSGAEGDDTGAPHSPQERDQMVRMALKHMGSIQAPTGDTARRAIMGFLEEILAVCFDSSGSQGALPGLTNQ

Turning to GOLPH3L (UniProt Q9H4A5), the log2 fold change in test [1] is -0.061; with vorinostat it was -0.035; with silmitasertib, -0.002; in test [2], 0.047; in the test with entospletinib it was 0.048.
For the target GMPS (UniProt P49915), the log2 fold change in test [1] is 0.017; with vorinostat, -0.553 (active); in the test with silmitasertib, 0.028; in test [2] it was 0.002; in the test with entospletinib, 0.01.
As for ITM2B (UniProt Q9Y287), the log2 fold change in test [1] is -0.101; in the test with vorinostat it was 0.141; with silmitasertib, 0.013; in test [2], 0.004.
Consider GTPBP2 (UniProt Q9BX10), for which the log2 fold change in test [1] is 0.029; in the test with vorinostat, -0.289 (active); with silmitasertib it was 0; in test [2] it was -0.003; with entospletinib, 0.056.
GMIP (UniProt Q9P107): the log2 fold change in test [1] is -0.018; with vorinostat, -0.302 (active); with silmitasertib, 0.058; in test [2], 0.021; with entospletinib, -0.038.
As for ILK (UniProt Q13418), the log2 fold change was -0.047 in test [1]; -0.343 (active) with vorinostat; 0.086 in the test with silmitasertib; 0.019 in test [2]; 0.096 with entospletinib.
As for HLCS (UniProt P50747), the log2 fold change in test [1] was -0.048; in the test with vorinostat, -0.054; in the test with silmitasertib, -0.012; in test [2], 0.004; with entospletinib, 0.009.
For HEATR6 (UniProt Q6AI08) the same measures were -0.005, -0.466 (active), 0.047, -0.026 and 0.
In the case of GSE1 (UniProt Q14687), the log2 fold change in test [1] was 0.029; with vorinostat, -0.286 (active); with silmitasertib, -0.006; in test [2], -0.006; with entospletinib it was -0.017.
